Source: PubChem BioAssay AID504333 (National Center for Advancing Translational Sciences (NCATS), 2011)
Out of some 360,000 compounds screened, about 16,000 (4.4%) were called active. Entries that show only a call come without a potency. About 9% were inconclusive and are not listed. Calls come from the whole dose curve; as a rule, active = well fitted inhibition curve with a large enough effect; inconclusive = small, poorly fitted or top-dose-only effect; inactive = no such curve, though single readings can be large or run the other way. The sample as a whole holds a higher share of actives than the screen did.

Biological target: Bromodomain adjacent to zinc finger domain protein 2B (Homo sapiens) (UniProt Q9UIF8)
Assay: qHTS Assay for Inhibitors of BAZ2B; note: nearly all actives have a fitted effect of over 60% in size
Settings: AlphaScreen BAZ2B-H3K14Ac peptide displacement; series mostly up to 114 µM
Outline: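 Inhibition is scored as reduced AlphaScreen emission. The BAZ2B/b-H3(5-23)K14Ac complex (50 nM each) in PBS pH 7.4, 0.01% Tween-20 meets compound (up to 110 uM) for 30 min at RT before bead addition.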
Potency is the fitted concentration of half-maximal effect.

Chain of Bromodomain adjacent to zinc finger domain protein 2B (Homo sapiens) (Q9UIF8 whole entry, looked up, the tested form may be a part): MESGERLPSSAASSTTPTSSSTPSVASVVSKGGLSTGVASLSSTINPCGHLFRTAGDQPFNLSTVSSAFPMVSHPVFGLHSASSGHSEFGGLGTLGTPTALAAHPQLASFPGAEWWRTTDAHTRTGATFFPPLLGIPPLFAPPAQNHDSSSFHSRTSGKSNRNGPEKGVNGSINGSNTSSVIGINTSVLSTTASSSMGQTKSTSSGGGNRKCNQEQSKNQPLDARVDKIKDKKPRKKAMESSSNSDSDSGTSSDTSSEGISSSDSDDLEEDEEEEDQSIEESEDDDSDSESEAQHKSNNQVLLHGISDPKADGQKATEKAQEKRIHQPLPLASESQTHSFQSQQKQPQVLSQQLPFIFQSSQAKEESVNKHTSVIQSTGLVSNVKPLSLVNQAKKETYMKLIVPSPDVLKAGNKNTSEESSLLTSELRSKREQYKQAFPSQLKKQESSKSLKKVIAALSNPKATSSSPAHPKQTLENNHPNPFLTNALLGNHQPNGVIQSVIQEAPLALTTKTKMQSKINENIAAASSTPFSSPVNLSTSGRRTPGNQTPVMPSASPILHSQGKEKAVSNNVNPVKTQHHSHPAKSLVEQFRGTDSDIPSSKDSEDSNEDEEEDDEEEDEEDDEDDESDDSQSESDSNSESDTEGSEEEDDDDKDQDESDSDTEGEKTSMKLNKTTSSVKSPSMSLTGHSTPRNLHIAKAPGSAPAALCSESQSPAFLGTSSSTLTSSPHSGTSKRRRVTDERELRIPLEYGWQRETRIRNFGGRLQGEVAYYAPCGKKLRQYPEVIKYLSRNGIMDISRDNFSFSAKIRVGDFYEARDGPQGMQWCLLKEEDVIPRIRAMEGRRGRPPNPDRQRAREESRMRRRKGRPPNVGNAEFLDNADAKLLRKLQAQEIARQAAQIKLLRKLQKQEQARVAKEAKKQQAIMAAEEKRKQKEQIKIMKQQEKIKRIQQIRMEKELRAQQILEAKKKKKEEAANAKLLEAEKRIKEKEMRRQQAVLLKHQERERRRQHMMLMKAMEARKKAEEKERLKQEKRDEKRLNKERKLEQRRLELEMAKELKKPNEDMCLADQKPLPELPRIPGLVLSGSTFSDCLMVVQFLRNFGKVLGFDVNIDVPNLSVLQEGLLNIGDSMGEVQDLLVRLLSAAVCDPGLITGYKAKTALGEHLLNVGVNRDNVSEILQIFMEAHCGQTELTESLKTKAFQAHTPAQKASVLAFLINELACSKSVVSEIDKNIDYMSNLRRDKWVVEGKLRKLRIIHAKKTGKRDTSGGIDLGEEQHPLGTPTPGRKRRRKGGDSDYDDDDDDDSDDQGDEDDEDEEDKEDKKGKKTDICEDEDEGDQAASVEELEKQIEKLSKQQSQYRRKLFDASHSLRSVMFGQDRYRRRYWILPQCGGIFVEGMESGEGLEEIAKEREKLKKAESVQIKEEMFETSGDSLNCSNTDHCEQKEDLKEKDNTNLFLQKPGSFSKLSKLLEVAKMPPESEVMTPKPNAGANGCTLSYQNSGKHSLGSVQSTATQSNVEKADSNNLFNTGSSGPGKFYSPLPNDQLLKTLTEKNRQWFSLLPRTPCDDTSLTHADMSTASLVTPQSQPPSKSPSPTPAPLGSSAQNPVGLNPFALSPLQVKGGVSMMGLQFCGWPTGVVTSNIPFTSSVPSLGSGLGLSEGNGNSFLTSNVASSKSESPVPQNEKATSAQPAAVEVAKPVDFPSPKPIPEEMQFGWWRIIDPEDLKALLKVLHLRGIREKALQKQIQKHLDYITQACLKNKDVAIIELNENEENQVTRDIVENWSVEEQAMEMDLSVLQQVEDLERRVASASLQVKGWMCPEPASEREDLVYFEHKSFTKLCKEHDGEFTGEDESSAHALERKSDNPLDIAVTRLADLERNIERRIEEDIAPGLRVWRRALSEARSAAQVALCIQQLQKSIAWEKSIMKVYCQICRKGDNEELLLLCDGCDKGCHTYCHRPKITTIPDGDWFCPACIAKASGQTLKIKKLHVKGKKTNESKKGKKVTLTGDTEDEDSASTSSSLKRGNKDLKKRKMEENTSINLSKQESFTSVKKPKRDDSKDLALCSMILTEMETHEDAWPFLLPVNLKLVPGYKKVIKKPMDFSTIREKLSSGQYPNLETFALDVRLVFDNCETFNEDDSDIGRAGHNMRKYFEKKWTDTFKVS

Row | SMILES | Potency
1 | CCOc1ccc(S(=O)(=O)c2cn(Cc3ccc(OC)cc3)c3ccc(F)cc3c2=O)cc1 | inactive
2 | CCOc1cc(C)c(S(=O)(=O)NCc2ccccn2)cc1C | inactive
3 | Cc1cccc(NC(=O)Cn2nc(-c3ccc(Cl)cc3)c3ccccc3c2=O)c1 | inactive
4 | COc1cccc(S(=O)(=O)NCc2ccc(C(=O)NCc3ccccn3)cc2)c1 | inactive
5 | CCOC(=O)c1cc2c(=O)n3ccccc3nc2n(CC2CCCO2)c1=NC(=O)c1ccccc1Br (stereo unspecified) | inactive
6 | CCOC(=O)c1sc(=S)n(-c2cccc(OC)c2)c1N | 50.1 µM (active)
7 | CCOc1ccccc1NC(=O)Cn1c(=O)n(-c2cccc(C)c2)c(=O)c2c1c1cc(OC)ccc1n2C | inactive
8 | COc1cc(/C=N/O)cc(Br)c1OCc1cccc(Cl)c1 | inactive
9 | CC(C)CC(=O)N1CCN(Cc2ccccc2Br)CC1 | 50.1 µM (active)
10 | CCOc1ccc(NCCC(=O)c2ccc3c(c2)OCO3)cc1 | 39.8 µM (active)
11 | Cc1ccc(CSc2nc3cccnc3n2Cc2ccc(C(=O)NC3CC3)cc2)cc1 | inactive
12 | Cc1cc(/C=C2\SC(=O)N(C)C2=O)c(C)n1-c1cccc(C(=O)O)c1 | 79.4 µM (active)
13 | Cc1ccc(NC(=O)Nc2ccccc2)c(Br)c1 | inactive
14 | NC(=O)CSc1nc2c(oc3ccccc32)c(=O)n1Cc1ccccc1 | inactive
15 | Cc1ccc(CCNC(=O)c2ccc(CS(=O)(=O)Cc3cccc(C)c3)o2)cc1 | inactive
16 | CCc1nc(SCC(=O)NNC(=O)c2ccc(C)cc2)c2ccccc2n1 | inactive
17 | Cc1ccccc1-c1nc(SCC(=O)N(C)c2ccccc2)c2c(=O)n(C)c(=O)n(C)c2n1 | inactive
18 | Nc1ccc(Nc2cc(O)c3ncccc3c2)cc1 | 7.08 µM (active)
19 | Cc1nnc(SCC(=O)Nn2cnnc2)s1 | inactive
20 | O=C(NC(=S)Nc1cc(C(F)(F)F)ccc1N1CCOCC1)c1ccc(-c2cccc(Cl)c2)o1 | inactive
21 | COCCNC(=O)Nc1ccc2nc(-c3ccco3)c(-c3ccco3)nc2c1 | 5.62 µM (active)
22 | Cc1ccc(-n2c(=O)c3cccnc3n2CC(=O)NCc2ccc(F)cc2)cc1C | inactive
23 | CN(C)c1ccc(/C=C2\NC(=S)N(Cc3ccccc3)C2=O)cc1 | 28.2 µM (active)
24 | Cc1cc(Br)ccc1NC(=S)NC1CCCC1 | inactive
25 | CCN(CC)c1cc(NC2CCCCC2)c2c3c(onc13)-c1ccccc1C2=O | 3.55 µM (active)
26 | COc1ccc(OCc2n[nH]c(=S)n2N)cc1 | 56.2 µM (active)

Row | SMILES | Potency
27 | COc1ccc(S(=O)(=O)N(CC(=O)N/N=C/c2ccccc2C(=O)O)c2ccccc2OC)cc1 | inactive
28 | Cc1csc2nc(COC(=O)c3ccccc3NC(=O)c3ccccc3Cl)cc(=O)n12 | inactive
29 | COc1cccc(-n2cc(C(=O)NCc3cccc(Cl)c3)c3ccccc3c2=O)c1 | inactive
30 | Cc1ccc(-c2nc3ccccn3c2Nc2c(C)cccc2C)o1 | 28.2 µM (active)
31 | Cc1ccc(C)c(S(=O)(=O)c2nnn3c2nc(N2CCOCC2)c2sccc23)c1 | inactive
32 | Nc1ccc(C(=O)NCc2ccccc2)cc1 | inactive
33 | CC(C)(C)n1c(=O)[nH]c2c(c1=O)CCC2 | inactive
34 | O=C(O)c1ccccc1N=N/C(=N/Nc1cc(S(=O)(=O)O)ccc1O)c1ccccc1 | 11.2 µM (active)
35 | COC(=O)c1cnc(Nc2cc(C)ccc2OC)c2ccccc12 | inactive
36 | COc1ccc(OCCCn2c(C)nc3cc(C)c(C)cc32)cc1 | inactive
37 | CCCOc1ccc(NC(=O)CC2C(=O)N(c3ccccc3)C(=O)N2Cc2ccco2)cc1 (stereo unspecified) | inactive
38 | CCOc1cc(CNCc2ccccn2)ccc1OCC(=O)NC(C)(C)C | 50.1 µM (active)
39 | N#C/C(=C\c1ccccc1C(F)(F)F)C(=O)Nc1ccccc1F | inactive
40 | CCOC(=O)c1c(NC(=S)NC)sc2c1CCCC2 | inactive
41 | Cc1nn(CC(=O)NCCc2ccccc2)c(=O)c2c1sc1ccccc12 | inactive
42 | COc1cc(NC(=O)CCn2nc(C)cc2C)cc(OC)c1OC | inactive
43 | CCc1nnc(NC(=O)CSc2nnc(Cc3ccccc3)n2-c2ccc(OC)cc2)s1 | inactive
44 | CCCCCn1c(CCCNC(=O)c2ccccc2OC)nc2ccccc21 | inactive
45 | CCC(=O)N1c2ccccc2CC1C(=O)N1CCN(c2cccc(OC)c2)CC1 (stereo unspecified) | inactive
46 | Brc1ccc(-c2csc(N/N=C/c3ccc4c(c3)OCO4)n2)cc1 | inactive
47 | CC1CC(C)CN(CCOc2cccc3ccccc23)C1 (stereo unspecified) | inactive
48 | Cc1nn2c(=O)cc(COC(=O)c3cccc(NC(=O)COc4ccccc4Cl)c3)nc2s1 | inactive
49 | Fc1ccc(-n2ncc3c(Nc4ccc(Oc5ccccc5)cc4)ncnc32)cc1 | inactive
50 | CC(C)(C)NC(=O)C(=O)NN=C1CCCCCCC1 | inactive
51 | COc1ccc(-c2csc(-c3c(N)c(C(=O)c4ccc(OC)c(OC)c4)n4ccccc34)n2)cc1 | inactive
52 | CCC1CN(S(=O)(=O)c2cc(-c3cc(C)no3)ccc2C)c2cc(C)ccc2O1 (stereo unspecified) | inactive

Row | SMILES | Potency
53 | Cc1cc(-c2ccccc2)n2nc(-c3ccccc3)cc2n1 | inactive
54 | CC(=O)N1c2ccc(S(=O)(=O)N3CCCCCC3)cc2CC1C(=O)NCc1ccccc1C (stereo unspecified) | inactive
55 | O=C(NCCCc1ccccc1)C(=O)c1c[nH]c2ccccc12 | inactive
56 | Cc1ccc(C(=O)N/N=C\c2cc(Br)c(Br)o2)cn1 | 50.1 µM (active)
57 | CCOC(=O)Cn1c(=O)n(C2CCCCC2)c2nc(-c3cccc(OC)c3)nc(C(N)=O)c21 | inactive
58 | Cc1ccc(-n2ncc3c(N4CCC(C(N)=O)CC4)ncnc32)cc1 | inactive
59 | COc1cc(C2c3c(oc4ccccc4c3=O)C(=O)N2c2nc(C)c(C)s2)ccc1O (stereo unspecified) | inactive
60 | CCn1c2ccccc2c2cc(NC(=O)CNC)ccc21 | 56.2 µM (active)
61 | CCN1CCN(C(c2ccc(C)cc2)c2c(O)cc(C)n(Cc3ccco3)c2=O)CC1 (stereo unspecified) | inactive
62 | Cc1ccc(-c2nc(CS(=O)(=O)CC(=O)NCc3ccccc3Cl)c(C)o2)cc1 | inactive
63 | Cc1ccc(CCNC(=O)Cn2c(-c3cccs3)cc3cc(F)ccc32)cc1 | inactive
64 | O=C(CSc1nnc(-c2ccncc2)n1-c1ccccc1)Nc1ccc(Cl)c(Cl)c1 | inactive
65 | COc1cc(/C=C2\C(=N)N3N=C(CC(=O)N4CCOCC4)SC3=NC2=O)cc(OC)c1OC | inactive
66 | COc1ccc(CCNC(=O)c2cc(=O)c3c(C)cc(C)cc3o2)cc1OC | inactive
67 | Cc1ccsc1CN(C(=O)c1oc2ccc(Br)cc2c1C)C1CCS(=O)(=O)C1 (stereo unspecified) | inactive
68 | COc1cc(OC)c2ccc(=O)oc2c1C(CCN1CCN(c2ccccc2)CC1)c1ccc2c(c1)OCO2 (stereo unspecified) | 25.1 µM (active)
69 | CC(=O)c1ccc(NC(=O)CCc2nc(-c3ccc(C)cc3)no2)cc1 | inactive
70 | Cc1ccc(-n2c(=O)c3cccnc3n2CC(=O)Nc2ccccc2C(F)(F)F)cc1C | inactive
71 | COc1ccc(NC(=O)c2sc3nc[nH]c(=O)c3c2C)cc1 | inactive
72 | CC(C)c1ccc(C(=O)NCCCc2ccccc2)cc1 | inactive
73 | O=C(Cn1cc(SCc2cccc(Cl)c2)c2ccccc21)N1CCCCC1 | inactive
74 | CCOc1ccccc1N(C)C(=O)c1cc2c(s1)-c1ccccc1OC2 | inactive
75 | O=C(OCc1cc(=O)n2nc(C3CC3)sc2n1)c1ccccc1Cl | inactive
76 | CCCN(C(=O)Cn1cc(S(=O)(=O)N2CCN(c3ccccc3F)CC2)c2ccccc2c1=O)c1cccc(C)c1 | inactive
77 | O=S(=O)(c1ccc(NC(=S)NN=C(C2CC2)C2CC2)cc1)N1CCOCC1 | inactive
78 | CCCCN(CC)CCCNC(=O)c1nn(C)c2c1CS(=O)(=O)c1ccccc1-2 | inactive

Row | SMILES | Potency
79 | COc1ccc(/C=C(\C#N)c2c[nH]c3ccccc23)cc1 | inactive
80 | O=C(c1cccc(Cl)c1)N1CCN(CCc2ccncc2)CC1 | inactive
81 | Cc1cccc2nc(-c3ccc(Cl)s3)c(Nc3ccc4c(c3)OCCO4)n12 | 12.6 µM (active)
82 | O=C(CCCCn1c(=O)c2ccccc2n(CC(=O)Nc2cccc(C(F)(F)F)c2)c1=O)NCc1ccc2c(c1)OCO2 | inactive
83 | CCn1c(C)c(C)c2cc(C(=O)NCCc3cc(OC)ccc3OC)ccc21 | 31.6 µM (active)
84 | Cc1ccc(SCC(=O)Nc2ncc(C)s2)cc1 | inactive
85 | CN(C)C(=O)c1nc2ccc(Cl)cn2c1CN1CCN(c2ncccn2)CC1 | inactive
86 | Cc1ccc(C(=O)NCCSc2c(C)[nH]c3ccccc23)cc1C | inactive
87 | Cc1ccc(NC(=O)Cc2ccc(NC(=O)N3CCCCc4ccccc43)cc2)cc1 | inactive
88 | COc1cccc(NC(=O)CN2C(=O)c3ccccc3Sc3ncccc32)c1 | inactive
89 | CCS(=O)(=O)C1=NSC2=NC(=O)/C(=C\c3ccc(OS(=O)(=O)c4ccccc4)cc3)C(=N)N21 | 56.2 µM (active)
90 | Cc1cc(NC(=O)CSc2nnc(-c3ccc(Cl)s3)o2)no1 | 39.8 µM (active)
91 | COc1cccc(CNC(=O)CCc2nc(-c3ccc(C)cc3)no2)c1 | inactive
92 | CCOc1ccccc1NC(=O)CN1CCCN(Cc2cccc(Cl)c2)S1(=O)=O | inactive
93 | CCCC(c1nnnn1C(C)(C)C)N1CCN(Cc2ccccc2)CC1 (stereo unspecified) | inactive
94 | CCOC(=O)c1ccc(NC(=O)C2CC(=O)NC(=Nc3ccc(C)c(C)c3)S2)cc1 (stereo unspecified) | inactive
95 | Cc1cc(C(=O)COC(=O)CNC(=O)c2ccc(F)cc2)c(C)n1Cc1ccco1 | 50.1 µM (active)
96 | Cc1cccc(C2=N/C(=C/c3cccs3)C(=O)O2)c1 | inactive
97 | CCc1cc2c(cc(C(=O)OC)n2Cc2nc(-c3ccc(C)cc3)oc2C)s1 | inactive
98 | CCN(CCCNC(=O)c1ccc2c(c1)NC(=O)CN2C)c1cccc(C)c1 | 50.1 µM (active)
99 | CCOc1cc(/C=C2\SC(N3CCCCC3)=NC2=O)ccc1O | inactive
100 | Cc1ccc(S(=O)(=O)c2nc(-c3ccco3)oc2SCC(=O)Nc2ccc(F)cc2)cc1 | inactive
101 | CCOc1cccc2cc(-c3cn4c(n3)sc3cc(C)ccc34)c(=O)oc12 | inactive
